GPT2 inh – Primary qHTS assay for inhibitors of Glutamate pyruvate transaminase 2 (GPT2); Recombinant GPT2, coupled pyruvate oxidase/HRP Amplex Red fluorescence; Potency, µM (titrated, usually from 57.7 µM), for inactives: at the top dose activity change, negative = inhibition, actives largely listed as inhibitors; AID 1671188, 2021; 100,000 tested, 0.25% active; note: nearly all actives have a fitted effect of over 60% in size
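Inhibition is scored from Amplex Red fluorescence generated when pyruvate oxidase and HRP act on pyruvate released by GPT2. Reactions contain 10ng/uL enzyme, 250uM a-KG and 2mM L-alanine and run 30 min at room temperature.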
3T3 cytotox – Cytotoxic Profiling in NIH 3T3 Cell Line of Diverse Libraries Using Quantitative High-Throughput Screening | Potency, µM (series often up to 96.7 µM), inactives show top-dose activity change, negative = cytotoxicity, usual class: inhibitors | NIH 3T3 viability, CellTiter-Glo ATP luminescence, 48-72 h | 94,000 tested, 4.3% active; note: nearly all actives have a fitted effect of over 55% in size
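Cytotoxicity is measured as loss of cellular ATP: NIH 3T3 cells (400/well) are exposed to compound for 48 or 72 hr at 37 °C, then CellTiter-Glo luminescence is imaged after 10 min at room temperature.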
HEK cytotox – Cytotoxic Profiling in HEK 293 Cell Line of Diverse Libraries Using Quantitative High-Throughput Screening; HEK 293 viability, ATP luminescence (CellTiter-Glo), 48-72 h; Potency, µM (series often up to 115 µM), for inactives: top-dose activity change, negative = cytotoxicity, most hits filed as inhibitors; 94,000 tested, 6.6% active; AID 1345083, 2018; note: nearly all actives have a fitted effect of over 60% in size
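Cells seeded first (HEK 293, 250 cells/well), then compound added by pintool. Incubation ran 48 or 72 hr at 37 degree Celsius. CellTiter-Glo was added and luminescence imaged after 10 min at room temperature.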
FLuc inh – Firefly luciferase inhibition profiling of diverse chemical library using quantitative high-throughput screening | Potency, µM (highest dose often 115 µM), hits mostly inhibitors | 76,000 tested, 2.5% active | purified P. pyralis luciferase, luminescence, biochemical | Luciferin 4-monooxygenase (Photinus pyralis), P08659; note: nearly all actives have a fitted effect of over 65% in size
Target sequence (P08659 whole entry, looked up): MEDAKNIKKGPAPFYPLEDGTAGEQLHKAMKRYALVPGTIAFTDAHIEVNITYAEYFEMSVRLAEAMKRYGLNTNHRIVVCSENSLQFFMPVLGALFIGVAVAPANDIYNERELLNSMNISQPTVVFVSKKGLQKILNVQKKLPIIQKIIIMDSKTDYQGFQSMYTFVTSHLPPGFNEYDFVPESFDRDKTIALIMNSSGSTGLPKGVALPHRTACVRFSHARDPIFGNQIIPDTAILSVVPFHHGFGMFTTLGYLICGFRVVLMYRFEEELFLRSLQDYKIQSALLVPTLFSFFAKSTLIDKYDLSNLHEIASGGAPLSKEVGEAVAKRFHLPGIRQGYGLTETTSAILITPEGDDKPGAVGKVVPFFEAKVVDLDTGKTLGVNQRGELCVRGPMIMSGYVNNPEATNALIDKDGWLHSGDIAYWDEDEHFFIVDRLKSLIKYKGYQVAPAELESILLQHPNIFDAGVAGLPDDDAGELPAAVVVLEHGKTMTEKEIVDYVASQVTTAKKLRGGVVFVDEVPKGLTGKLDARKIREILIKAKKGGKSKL
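Purified P. pyralis luciferase (10nM final) in 50mM Tris acetate pH 7.5, 10mM Mg acetate, 0.01% Tween-20, 0.05% BSA with 10uM D-luciferin and 10uM ATP. Compounds titrated qHTS. Luminescence imaged on CCD.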
NPR1 antag – Natriuretic polypeptide receptor (hNpr1) antagonism - Primary qHTS; Atrial natriuretic peptide receptor 1 (Homo sapiens), P16066; HEK293 hNpr1 GloSensor cGMP, ANP-stimulated luminescence; Potency, µM (highest dose often 46.3 µM), without a hit: at the highest dose activity change, negative = inhibition, actives largely listed as inhibitors; 76,000 tested, 1.6% active; calls by dose curve; note: nearly all actives have a fitted effect of over 60% in size
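HEK293 cells stably expressing human Npr1 and cGMP GloSensor pGS-40F, loaded 2 h with 2% GloSensor reagent, given compound 30 min at room temperature. Luminescence read before and 20 min after 0.1 nM hNppA.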
Numbers without * were called inactive; i = inactive; ? = inconclusive; / = not tested or not shown; ! = repeats disagree; [ ] = dose if it differs, or a comment. Sampled rows, rich in hits. Any-hit rate of the full collection: about 10%. Unless noted, calls come from the whole dose curve; as a rule, active = well fitted curve in the direction sought with a large enough effect; inconclusive = small, poorly fitted or top-dose-only effect, or another doubt; inactive = no such curve, though single readings can be large; an effect the other way counts as inactive or inconclusive. % is set by controls: 0 for no effect and ±100 for the full control effect; potency is the fitted concentration of half-maximal effect.

SMILES	GPT2 inh	3T3 cytotox	HEK cytotox	FLuc inh	NPR1 antag
CSCCNC(=O)C1CCCN1c1nccc(Nc2ccc(C)cc2)n1 (centres undefined)	i	-7%	79µM*	/	/
COc1ccc(CNC(=O)C2CCCN(c3nccc(Nc4ccc(OC)cc4)n3)C2)cc1 (centres undefined)	i	?	28µM*	/	/
CN(C)c1ccc(-c2nnc([C@H]3CCN(C(=O)c4ccccn4)C3)o2)cc1	i	-12%[174 µM]	?	20µM*	-15%[70.6 µM]
CN(C)C(=O)CCc1ccc(CC2CCN(C(=O)CCC3CCCC3)CC2)cc1	-4%	?	25µM*	/	/
O=C(NCC(F)F)c1nc2cccnc2n(Cc2ccccc2)c1=O	-4%[88.5 µM]	?	?	/	/
CN1C[C@@H]2CCCN3CCC[C@@H]([C@H]23)[C@H]1CCCC(=O)N1CCCCC1	i	0%	8%	i	2%
CNC(=O)c1cc(C)nc2onc(C3CCCN3C(=O)c3cccc(Cl)c3)c12 (centres undefined)	/	-24%	?	/	/
Cn1ncc2c(C(=O)NCc3ccccc3Cl)cc(-c3ccc(F)cc3)nc21	1%	-32%	?	/	/
Cc1noc2c(NCCCn3ccnc3)cc(-c3cccc(C(F)(F)F)c3)nc12	-7%[88.5 µM]	?	?	i	0%[70.6 µM]
Cn1c(C(=O)Nc2ccc(N3CCOCC3)cc2)cc2c1CCN(Cc1ccccc1)C2	22µM*	-22%	-20%	i	-1%
O=C(NCc1cccc(Cl)c1)c1ccc2nnc(-c3ccoc3)n2c1	i	?	-29%	/	/
O=C(NCC1CC1)c1ccc2oc(-c3cccnc3)nc2c1	?	-22%[138 µM]	-12%[172 µM]	/	/
O=C(Nc1ccc2c(c1)OCCO2)N1CCC(Cc2nc(-c3ccncc3)n[nH]2)CC1	i	-31%	-7%	79µM*	-22%
CN(C)c1ccc(CN2CCCC3(C2)C(=NC2CCCCC2)NC(=O)N3c2cccnc2)cc1 (centres undefined)	i	-16%	?	/	/
O=C(c1cc2n(n1)CC(c1ccc(Cl)cc1)OC2)N1CCN(c2ccccc2Cl)CC1 (centres undefined)	-1%	?	28µM*	i	-25%
O=C(NCC(F)(F)F)C1CCN(c2ccnc3ccnn23)CC1	i	?	?	/	/
CCCCn1c(=O)c(C(=O)NCC2CCCCC2)nc2cccnc21	-23%	?	35µM*	/	/
CN1CCC(N2C[C@@H]3C[C@H]2C(=O)N(CC2CC2)c2ccccc2O3)CC1	-4%[88.5 µM]	i	4%[172 µM]	i	2%[70.6 µM]
CC(C)C[C@@H]1N[C@H](C(=O)NCCN(C)C)Cc2cn(Cc3ccccn3)c3cccc1c23	-27%[88.5 µM]	28µM*	?	i	0%[70.6 µM]
CN(C)c1ccc(CN2CCNc3cc(Nc4cccnc4)ncc3C2)cc1	i	?	?	63µM*	-9%[70.6 µM]
COCC(=O)NC[C@@H]1C=C(C)[C@H](Cc2nc3ccc(Cl)cc3[nH]2)C[C@H]1C(C)C	2%[88.5 µM]	71µM*	?	i	1%[70.6 µM]
COc1ccc(C(=O)N2C[C@H](C(N)=O)[C@H]3c4ccccc4N(C)C(=O)[C@]32C)cc1OC	2%[27.3 µM]	?	?	/	/
O=C(NCc1cccs1)C1CCCN(c2ccnc3ccnn23)C1 (centres undefined)	?	?	89µM*	/	/
COc1ccc(C(=O)N2CCC(n3cc(-c4nc(-c5ccccc5)no4)nn3)CC2)c(C)c1	5%	?	?	i	?
CC(=O)Oc1c(-c2ccc(NC(=O)c3ccccc3)cc2)c(-c2cccc(F)c2)nn1-c1ccccc1	?	-22%	-19%	i	-7%
SMILES	GPT2 inh	3T3 cytotox	HEK cytotox	FLuc inh	NPR1 antag
O=C(NC1CC1)[C@@H]1C[C@H](Oc2cccnc2)CN1C(=O)CCc1c[nH]c2ccccc12	4%	i	i	i	1%
CCc1nn(-c2ccc(F)cc2)c(Oc2ccccc2)c1CCC(=O)N1CCCC1	?	?	45µM*	i	-27%
Cc1noc(C)c1-c1cc2c(cc(C)n2CCN(C)C)c(Nc2ccncn2)n1	-6%[88.5 µM]	25µM*	100µM*	i	-20%[70.6 µM]
O=C(c1ccc2n[nH]nc2c1)N1CCC2(CC1)Nc1ccccc1NC2=O	?	-13%	-29%	i	5%
Cc1nn2c(c1-c1ccccc1OCc1ccccc1)N(Cc1cccc(O)c1)CCC2	i	25µM*	28µM*	i	?
COc1ccccc1C(=O)N1CCC(n2cc(-c3nc(-c4ccccc4)no3)nn2)C1 (centres undefined)	2%	?	28µM*	32µM*	13µM*
O=C(NCc1cccs1)C1CN(C2CCCCC2)C(=O)N1 (centres undefined)	0%[88.5 µM]	-10%[138 µM]	3%[172 µM]	/	/
COc1ccnc(-c2nnc3ccc(N4C[C@@H](C)O[C@@H](C)C4)nn23)c1	0%[88.5 µM]	32µM*	?	i	6%[70.6 µM]
Cc1oc2c(c1C(=O)NC1CCCC1)CN(Cc1ccc(F)cc1)CC2	i	-34%	?	i	-19%
COc1ccc(CC(=O)N2CCCN(c3ccc4nnc(C5CC5)n4n3)CC2)cc1	/	-30%	4%	/	/
O=C(c1ccc(Cl)cc1)N1CCC2(CC1)C(=O)NCN2CCc1ccc(Cl)cc1	3%	?	40µM*	/	/
O=C(c1cc(F)ccc1F)N1CCC(Cc2nc(-c3ccccc3)n[nH]2)CC1	i	-19%	?	/	/
O=C(NC1CCCC1)NC1CCCN(c2ccc3nnc(-c4ccccc4)n3n2)C1 (centres undefined)	/	-18%	-16%	/	/
O=C(NCCOc1ccccc1)c1cnc2n1CCN(Cc1ccc(F)cc1)CC2	-4%[88.5 µM]	?	?	i	-18%[70.6 µM]
CC(C)C[C@@H]1N[C@H](C(=O)NCc2cccs2)Cc2c[nH]c3cccc1c23	?	40µM*	40µM*	i	1%[70.6 µM]

Assay outcomes: PubChem, National Center for Advancing Translational Sciences (NCATS)
